DT40 TDP1 CPT: growth inhibition of DT40 Tdp1-/-;hTDP1 cells with camptothecin (screen for TDP1 inhibitors); AID 686979; Potency, µM (doses to about 46.2 µM), for the others: at the top dose activity change, negative = growth inhibition, hits mostly inhibitors; actives 12% (n = 420,000); chicken DT40 Tdp1-/-;hTDP1 cells + 20 nM CPT, ATP luminescence, 48 h; also: potency is read from the fitted curve at half-maximal effect; nearly all actives have a fitted effect of over 55% in size
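Chicken DT40 Tdp1-/- cells complemented with human TDP1, 400 cells/well, exposed to compounds plus 20 nM camptothecin for at least 48 h at 37 C; viability read as ATP content by CellTiter-Glo luminescence.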
HT1080-NT tox: kills 2HG-producing HT-1080-NT fibrosarcoma cells | AID 686970 | Potency, µM (titrated, usually from 46.1 µM), for inactives: at the highest dose activity, negative = less viability, actives largely listed as cytotoxic | actives 1.6% (n = 360,000) | HT-1080-NT fibrosarcoma viability, CellTiter-Glo ATP luminescence, 48 h;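 also: NT is the 2HG producing partner of a matched IDH1 knockdown line; potency is read from the fitted curve at half-maximal effect; 0% = DMSO-treated cells and -100% = media-only wells without cells; nearly all actives have a fitted effect of over 55% in size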
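Compounds were tested in concentration-response format on HT-1080-NT cells for 48 hours at 37 degrees C. Cell viability came from CellTiter-Glo luminescence; curves were classified by r2, response magnitude and activity.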
HT1080 IDH1KD tx: toxicity to HT-1080 IDH1 knockdown cells (counter line); actives 2% (n = 360,000); Potency, µM (highest dose often 46.1 µM), without a hit: top-dose activity, negative = toxicity, most hits filed as cytotoxic; AID 686971; HT-1080 IDH1 knockdown viability, ATP luminescence, 48 h;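 also: potency is read from the fitted curve at half-maximal effect; 0% = DMSO wells and -100% = cell-free medium wells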
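Assay cells: HT-1080 with IDH1 knockdown, 750 per well, RPMI/5% FBS. Exposure: 48 h at 37 °C following 2 h pre-incubation. Read: CellTiter-Glo luminescence; fitted concentration-response, curve class assigned.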
DT40 TDP1 no CPT: qHTS for Inhibitors of human tyrosyl-DNA phosphodiesterase 1 (TDP1): qHTS in cells in absence of CPT; DT40 Tdp1-/- hTDP1 cells, no CPT, ATP luminescence, 48 h; Potency, µM (series often up to 46.2 µM), for inactives: at the highest dose activity change, negative = growth inhibition, most hits filed as inhibitors; actives 15% (n = 420,000); AID 686978, 2013; also: potency is read from the fitted curve at half-maximal effect; nearly all actives have a fitted effect of over 55% in size
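Luminescent ATP content (CellTiter-Glo) served as the growth readout. Knockout chicken DT40 cells expressing human TDP1 were exposed to compounds without camptothecin for a minimum 48 hr at 37 °C.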
IL1B secr inh: blocks inflammasome-driven IL-1 beta release; activity change, % at 57.5 µM; actives 4.7% (n = 360,000); THP-1 LPS/ATP IL-1B secretion, AlphaLISA, 16 h; active compounds read low; in the data active = activity change below about -50%; inconclusive = mostly about -30% to -49%
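Secreted IL-1B measured by AlphaLISA bead assay after 16 h compound exposure of THP-1 cells; compounds (final up to 57.5 uM) added 1 h before LPS (250 ng/mL) and ATP (1.25 mM) stimulation; lower signal means less secretion.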
ELG1 repair inh: ELG1-dependent DNA repair inhibition; AID 504467; HEK293T ELG1-luciferase reporter, luminescence, 16 h; DNA damage induced by 5-fluorouridine; Potency, µM (top dose mostly 46.1 µM), inactives show at the highest dose activity change, negative = inhibition, hits mostly inhibitors; actives 2.3% (n = 330,000); also: potency is read from the fitted curve at half-maximal effect; nearly all actives have a fitted effect of over 55% in size
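Quantitative HTS, concentration-response format. 2,000 cells/well co-treated with 5-fluorouridine and compound, 16 hr in 5% CO2 at 37 °C; ONE-Glo luminescence read after 30 min.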
* hit, by the source's call; ? = inconclusive; · = no result given; [ ] = dose if it differs, or a comment. Shown are actives, neighbours in structure and some others; about 19% of the full set was active somewhere. Unless noted, calls follow the shape of the dose curve; as a rule, active = well fitted curve in the direction sought with a large enough effect; inconclusive = small, poorly fitted or top-dose-only effect, or another doubt; inactive = no such curve, though single readings can be large; an effect the other way counts as inactive or inconclusive. Unless noted, % is scaled to controls: 0 for no effect and ±100 for the full control effect.

SMILES	DT40 TDP1 CPT	HT1080-NT tox	HT1080 IDH1KD tx	DT40 TDP1 no CPT	IL1B secr inh	ELG1 repair inh
Cc1ccc2[nH]cc(CCNC(=O)c3cccs3)c2c1	0%	-5%	-3%	?	-75*	2%
Cc1ccc(NC(=O)COC(=O)C2(C)CC2(Cl)Cl)cc1S(=O)(=O)N1CCOCC1 (stereo unspecified)	21µM*	-1%	2%	23µM*	4	-14%
CC(Oc1ccc(Cl)cc1Cl)c1ccn[nH]1 (stereo unspecified)	-17%	-12%	-22%	?	-17	9%
COc1cccc(NC(=O)COC(=O)CNC(=O)C2CCCCC2)c1	-10%	10%	2%	1%	6	13%
CC1CCCN(c2c([N+](=O)[O-])c(=O)oc3ccccc23)C1 (stereo unspecified)	16µM*	28%	5%	?	-5	1%
COc1ccc(CC(=O)Nc2ccc3nc(Nc4ccc(OC)cc4)cc(C)c3c2)cc1	?	·	·	23µM*	·	·
CS(=O)(=O)Nc1ccc(C2=NN(C(=O)c3ccco3)C(c3ccccc3F)C2)cc1 (stereo unspecified)	?	-3%	-9%	18µM*	-18	-20%
O=C(/C=C/c1cccs1)N1CCCCC1	-11%	15%	5%	-16%	-7	?
CN(C)c1ccc(C=O)cc1[N+](=O)[O-]	3%	·	·	-25%	·	·
CC(=O)Oc1ccc(Cn2c(C)c(C(=O)NCc3ccccc3C(F)(F)F)sc2=O)cc1	?	?	-20%	?	-7	·
CNC(=S)N/N=C/c1cn(CCOc2cccc(OC)c2)c2ccccc12	8.2µM*	-16%	-10%	13µM*	-8	-29%
CCOc1ccccc1NCc1nnc2n1CCCCC2	-1%	·	·	-8%	·	·
Cc1ccc(NC(=O)Cn2nnc(-c3nc(-c4ccncc4)no3)c2N)c(C)c1	3%	·	·	13%	·	·
CCS(=O)(=O)NCCc1sc2nc(-c3ccc(OC)cc3)nn2c1C	?	·	·	21µM*	·	·
O=C(NCC1CCCO1)C1CCCN(Cc2cnn(-c3ccccc3)c2-n2cccc2)C1 (stereo unspecified)	-16%	-5%	-5%	?	-13	-7%
CCOc1ccc(CCN2C(=O)C(=O)N([C@@H](Cc3ccc(O)cc3)CN3CCC[C@H]3CN3C(=O)C(=O)NC[C@@H]3Cc3ccccc3)C[C@@H]2Cc2ccc(O)cc2)cc1	?	-11%	-20%	?	-52*	·
CC(C)NC(=O)N(C)C[C@H]1Oc2c(NC(=O)Nc3ccc(C(F)(F)F)cc3)cccc2C(=O)N([C@H](C)CO)C[C@@H]1C	?	-8%	-11%	18µM*	?	-20%
CC(C)[C@@H]1Cc2[nH]n(C)c(=O)c2[C@H](c2ccc(F)cc2)O1	3%	16%	4%	-1%	4	·
CCn1c(SCC(=O)Nc2ccc(OC)c(OC)c2)nnc1-c1cccs1	-17%	0%	4%	-16%	0	-11%
Cc1cc(C)n(C(C)CC(=O)Nc2ccc3c(c2)OCO3)n1 (stereo unspecified)	-7%	-3%	-1%	?	2	0%
COc1ccc(S(=O)(=O)Nc2cccc3c2O[C@H](CN(C)Cc2ccc(-c4ccccc4)cc2)[C@@H](C)CN([C@H](C)CO)C3=O)cc1	?	-17%	-14%	?	?	-7%
O=C(NC1CCCCC1)C(c1ccccc1)N(C(=O)c1cccs1)c1ccc2c(c1)OCO2 (stereo unspecified)	?	-2%	-7%	?	-14	4%
Cc1nn(Cc2ccccc2Cl)c2sc(C(=O)NCc3ccc4c(c3)OCO4)cc12	?	-16%	-10%	?	-12	-25%
CCCCN(C)C(=O)c1ccc2c(c1)N(Cc1cccc(Cl)c1)C(=O)c1ccccc1S2=O (stereo unspecified)	8.2µM*	·	·	15µM*	·	·
Cc1ccc(Nc2cc(C)c(C#N)c3nc4ccccc4n23)c(C)c1	15µM*	·	·	13µM*	·	·
SMILES	DT40 TDP1 CPT	HT1080-NT tox	HT1080 IDH1KD tx	DT40 TDP1 no CPT	IL1B secr inh	ELG1 repair inh
CC(C)NC(=O)c1cc(C2CCCCN2S(=O)(=O)c2cccs2)on1 (stereo unspecified)	-14%	2%	3%	-6%	15	·
Cc1ccc(CSCCC(=O)NCc2ccc(F)cc2Cl)cc1	0%	·	·	-25%	·	·
COc1ccc(CCN(C)Cc2ccc(C(=O)Nc3ccccc3)cc2)cc1OC	?	1%	-19%	?	?	7.3µM*
COc1ccc(NC(=O)CC2C(=O)N(C)C(=S)N2Cc2cccs2)cc1 (stereo unspecified)	12%	-8%	-7%	-24%	-8	-4%
COc1ccc(C(=O)NC(=S)Nc2cccnc2)cc1[N+](=O)[O-]	0%	0%	26%	-7%	4	3%
COc1ccc(-n2c(C)cc(C(=O)CN3C(=O)c4ccccc4C3=O)c2C)cc1	-11%	-21%	-2%	?	-12	?
CCn1c2ccc(C)cc2c2nnc(NN)nc21	18µM*	-5%	-17%	9.2µM*	-9	?
O=C(CCl)N(c1ccc(Cl)cc1)c1c[nH]c2ccccc12	1.8µM*	7.3µM*	4.6µM*	1.8µM*	-109*	26µM*
O=C1C[C@H]2[C@H](CO)[C@@H](OC(=O)c3ccc(-c4ccccc4)cc3)C[C@H]2O1	?	-2%	-1%	16µM*	?	?
Cc1ccc(S(=O)(=O)/C(=C/Cl)NC(=O)c2ccccc2)cc1	18µM*	?	21µM*	15µM*	-73*	?
Cc1cccc(Nc2nc(-c3ccccc3)c(C(=O)Nc3cccnc3)s2)c1	?	?	?	?	-61*	13µM*
Cc1ccc(-c2nc(SC(C)C(=O)c3c(N)n(C)c(=O)n(C)c3=O)n[nH]2)cc1 (stereo unspecified)	?	4%	8%	23µM*	28	?
Fc1cccc(Cl)c1Cn1nnc2c(-n3ccnc3)ncnc21	-3%	0%	-1%	?	28	10%
CC1(C)Cc2ccccc2-c2nnc(SCC(=O)N3CCc4ccccc43)n21	?	-19%	?	?	5	?
CCOC(=O)C1CCCN(C(=O)c2[nH]c(C(F)(F)F)nc2-c2ccccc2)C1 (stereo unspecified)	1%	28%	18%	1%	22	·
CCCCN(CC)C(=O)CCCn1c(=O)c2cccn2c2ccccc21	?	·	·	21µM*	·	·
COc1ccc(CNC(=O)COC(=O)c2ccc(C(=O)c3ccccc3)cc2)cc1	-18%	-1%	-4%	-10%	7	3%

Source: PubChem BioAssay
